This passage reports inhibition results from PubChem BioAssay AID588499 (NMMLSC, 2011).

About 610 (0.17%) of roughly 360,000 compounds were called active. Not shown: some 2% with an inconclusive outcome. No stated cut-off is given here; in the data, active means inhibition above about 30%; inconclusive means no clear call, values can overlap the other calls; inactive means below that. The list comes from a sample in which actives are over-represented; it also holds similar structures and randomly drawn compounds.

For this assay, the system named is Botulinum neurotoxin type A light chain protease (Clostridium botulinum A str. ATCC 3502). Put plainly: BoNT/A light chain protease inhibitors, primary screen, biochemical, flow cytometry, MLPCN library (AID 588499). Further: plate controls were buffer without enzyme for full effect and enzyme alone for no effect. The following applies: multiplex microsphere protease substrate cleavage, at 10 µM, active compounds read high.
On to `O=C(c1cccc(-n2cccc2)c1)N1CCN(S(=O)(=O)c2ccc(F)cc2)CC1`, for which the inhibition is -0.8% (inactive).
In the case of `COc1ccc(C2OC(CCc3ccccc3)Cc3[nH]c(=S)[nH]c(=O)c32)cc1` (stereo not drawn) it was 0.5% (inactive); in that of `COc1ccc(NC(=O)COc2ccc(C(=O)c3ccc(F)cc3)cc2)cc1S(N)(=O)=O`, -1% (inactive).
Take `COc1ccc(CCNC2=C(Cl)C(=O)N(Cc3ccccc3)C2=O)cc1OC`: the inhibition was -0.2% (inactive).
With `CCCCN1C(=O)C(CC(=O)NCc2cccs2)CC(C(=O)N2CCCCCC2)=C1C` (stereo not drawn), the inhibition is 0% (inactive).
For `Cc1ccc(N(C(=O)c2ccc(CN3CCOCC3)o2)C(C(=O)NCCC(C)C)c2cccs2)c(C)c1` (stereo not drawn), the inhibition was -1% (inactive).
In the case of `CC1CCc2c(sc3nc4n(c(=O)c23)CCS4)C1` (stereo not drawn), the inhibition was 52.4% (active).
For the molecule `CCN(CC)C(=O)C(C)N1c2cccc3cccc(c23)S1(=O)=O` (stereo not drawn), the inhibition is 0.5% (inactive).
To `CCCc1ccc(C(O)c2ncc(-c3cccc(OC)c3)[nH]2)cc1` (stereo not drawn) belongs 0.3% (inactive); to `Cc1ccc2[nH]c(C(=O)O)c(NC(=O)c3ccccc3[N+](=O)[O-])c2c1`, 0.9% (inactive).
Regarding `O=C(Nc1ccc(-n2ccnc2P(=O)(O)c2ccccc2)cc1)c1ccccc1Br`, the inhibition was 1.4% (inactive).
As for `CC(=O)Nc1cccc(Nc2ccc(C#N)cc2)c1`, the inhibition was 0% (inactive).
Take `Cn1nc(N)c2ncc(C(Cl)(Cl)Cl)nc21`: the inhibition is 0% (inactive).
For `COc1ccc(C(=O)Nc2nc(-c3ccc(OC)cc3)c(-c3ccc([N+](=O)[O-])cc3)s2)cc1`, the inhibition is 40.2% (active).
`CC1CCCCC12NC(=O)N(CC(=O)Nc1ccc(S(=O)(=O)Nc3ncccn3)cc1)C2=O` (stereo not drawn): the inhibition is -0.7% (inactive).
As for `CN1C=CC=C/C1=C1\SC(=S)N(Cc2ccccc2)C1=O`, the inhibition is -1.8% (inactive).
As for `Cc1ccc(C(=O)O)cc1-c1ccc(/C=C2\SC(=O)N(CC(=O)Nc3ccc4c(c3)OCO4)C2=O)o1`, the inhibition is 0.8% (inactive).
As to `CCCn1c(=NC(C)=O)c(C(=O)OCC)cc2c(=O)n3ccccc3nc21`, the inhibition was 0.6% (inactive).
Take `O=C(O)c1ccc2c(=O)n3c(nc2c1)/C(=C/c1ccc(OC(F)F)cc1OC(F)F)CC3`: the inhibition is -1.9% (inactive).
As for `COc1ccc(C(NC(=O)C2CCN(CCCc3ccccc3)CC2)c2cccs2)cc1` (stereo not drawn), the inhibition was -0.5% (inactive).
On to `CC1CCCCC1NC(=O)NC(=O)COC(=O)C1=NN(c2ccccc2)C(=O)CC1` (stereo not drawn), for which the inhibition was -0.8% (inactive).
With `C[C@H]1COc2cc(N3CCSCC3)ccc2S(=O)(=O)N1`, the inhibition was 1.1% (inactive).
On to `CCN(CC)C(=O)Oc1ccc(Br)cc1C(=O)Nc1ccc(F)c(Cl)c1`, for which the inhibition was -0.8% (inactive).
In the case of `CC(C(=O)NC1CCS(=O)(=O)C1)N1C(=O)/C(=C/c2ccc(Cl)cc2)SC1=S` (stereo not drawn), the inhibition was 2.3% (inactive).
For `CSCC[C@H](NC(=O)NCc1cccs1)C(=O)O`, the inhibition was -0.9% (inactive).
On to `CCC(C)C(N=C1NS(=O)(=O)c2ccccc21)C(=O)N1CCC(C)CC1` (stereo not drawn), for which the inhibition is -2.7% (inactive).
As to `CN(C(=O)CSc1nnc(-c2n[nH]c3ccccc23)o1)c1ccccc1`, the inhibition is 0.1% (inactive).
Turning to `CCOCC(=O)NCc1ccc2c(c1)cc(C)n2C`, the inhibition is 6% (inactive).
On to `c1csc(-c2nnc(COc3ccc4c(c3)OCO4)o2)c1`, for which the inhibition is -0.4% (inactive).
For the molecule `COc1ccc(NC(=O)N2CCCC(C(=O)Nc3ccccc3OC)C2)cc1` (stereo not drawn), the inhibition is -1.6% (inactive).
To `O=C(NCCCn1ccnc1)C(=O)c1cn(CC(=O)N2CCCCCC2)c2ccccc12` belongs 30.5% (active); to `Oc1cccc(CCc2ccccn2)c1`, -0.4% (inactive); to `Cc1nc(C(F)(F)F)ccc1C(=O)N1CCC1(C)C(=O)NS(=O)(=O)c1ccccc1` (stereo not drawn), -0.7% (inactive).
As to `Cc1nc(-c2ccc(F)cc2)c(CC(=O)Nc2cccc(S(=O)(=O)N3CCOCC3)c2)s1`, the inhibition was 1.2% (inactive).
`COc1ccc(-c2cc3c(c4c2ccn4C)C2CCC3C2)cn1` (stereo not drawn): the inhibition was 52.1% (active).
In the case of `Cc1cc(C)c2c(c1)cc(C)c1nnc(SCC(=O)Nc3cc(C)on3)n12`, the inhibition is -0.7% (inactive).
Take `Cc1ccc(-c2nc(-c3cccnc3)sc2CC(=O)Nc2ccc(C)c(Cl)c2)cc1`: the inhibition is 51.4% (active).
Consider `CCc1[nH]nc(C(=O)N2CCCC(CO)(Cc3ccc(F)cc3F)C2)c1C` (stereo not drawn), for which the inhibition was 0.2% (inactive).
Take `Cc1cc(C(=O)COc2ccccc2[N+](=O)[O-])c(C)n1-c1cccc(S(=O)(=O)N2CCOCC2)c1`: the inhibition was -2% (inactive).
To `CCOc1ncccc1C(=O)OCC(=O)c1c[nH]c2ccccc12` belongs 36.8% (active); to `CCCCCc1c(-c2ccc(OC)c(OC)c2)ncn1CCc1ccccc1OC`, -0.2% (inactive).
Consider `O=C1[C@@H]2C(c3cccnc3)=NO[C@@H]2C(=O)N1c1ccc(Cl)cc1Cl`, for which the inhibition is -0.1% (inactive).
With `O=C(Nc1ccc2cn[nH]c2c1)c1ccc(S(=O)(=O)N2CCOCC2)cc1`, the inhibition was -1.3% (inactive).
For the molecule `CC(=O)Nc1ccc(-c2ccnc3c2CC(C(=O)NC(C)C)O3)cc1` (stereo not drawn), the inhibition is 0.1% (inactive).
For the molecule `CC1=CCC2C(=O)N(c3cccc(C(=O)NC(C)c4ccccc4)c3)C(=O)C2C1` (stereo not drawn), the inhibition is -3.1% (inactive).
As for `CCCCOCCCNC(=O)C[C@@H]1C[C@@]2(C(=O)OC)CCCCC=C2N(CCC2=CCCCC2)C1=O`, the inhibition was -0.3% (inactive).
As to `Cc1cc2ccccc2n1CCNC(=O)COc1ccc2ccccc2c1`, the inhibition is 61.4% (active).
Consider `Cc1cccc(S(=O)(=O)N(C)C[C@H]2OCc3cnnn3CCCC(=O)N([C@@H](C)CO)C[C@H]2C)c1`, for which the inhibition was -0.3% (inactive).
`CN(CC(=O)Nc1c(Cl)cccc1Cl)C(=O)c1ccncc1`: the inhibition is -3.2% (inactive).
For `COc1ccc(CCNC(=O)C2CC3Cn4c(nc5cc(C)c(C)cc54)C3N2C)cc1` (stereo not drawn), the inhibition is -0.2% (inactive).
In the case of `CCCCCCN1CCN(C2CN(Cc3cn(CCCCCC)nn3)S(=O)(=O)C2)CC1` (stereo not drawn) it was -0.3% (inactive); in that of `CC(C)(C)c1ccc(S(=O)(=O)NC(=O)C2(C)CCN2C(=O)CC2CC2)cc1` (stereo not drawn), -0.9% (inactive); in that of `COc1ccc(NC(=O)c2cn(CCC#N)nc2-c2ccc([N+](=O)[O-])cc2)cc1`, -1.1% (inactive).
Take `CCOc1ccc(C(C)=O)cc1COC(=O)CNC(=O)c1cccs1`: the inhibition is -0.9% (inactive).
Consider `CCOc1ccc2ccccc2c1/C=N/NC(=O)c1c(C)cc(C)[nH]c1=O`, for which the inhibition is 0.8% (inactive).
For `CCCCN(C(=O)COc1ccc(NC(C)=O)cc1)C1CCS(=O)(=O)C1` (stereo not drawn), the inhibition was 1.1% (inactive).
To `O=C(C[n+]1cc(Br)cc2ccccc21)c1ccc(F)cc1` belongs 120% (active); to `COc1cc(OC)c(-n2cc(-c3ccc(Cl)cc3)[nH]c2=O)cc1Cl`, 0.1% (inactive).
